In PubChem BioAssay (NCATS):
Records with an inconclusive call do not appear. A number with no mark means an inactive call. Calls of active or inactive are those of the source. The call rests on the fitted dose curve; in most records, active means well fitted curve in the direction sought with a large enough effect; inconclusive means small, poorly fitted or top-dose-only effect, or another doubt; inactive means no such curve, though single readings can be large; an effect the other way counts as inactive or inconclusive. Residues, ends and D or L forms follow the SMILES beside them. *: point of attachment. Cbz = O=C(OCc1ccccc1)*

Experiments:
[1] = qHTS of pediatric cancer cell lines to identify multiple opportunities for drug repurposing: Primary screen for OHS-50 cells (AID 1347103); further: nearly all actives have a fitted effect of over 40% in size
Method in brief: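 Cells (500-1,000/well) rested 5 h, then received compounds for 48 h; metabolically active cells were measured by CellTiter-Glo luminescence. Final concentrations spanned up to 46 µM (MIPE, 11-point) or 0.59 nM-46 µM (NPC, 8-point) in primary screens, 11-point in follow-ups.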

[2] = qHTS of pediatric cancer cell lines to identify multiple opportunities for drug repurposing: Primary screen for RD cells (AID 1347104); further: nearly all actives have a fitted effect of over 55% in size
Method in brief: (§1)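 Plated cells (500-1,000 per well, growth media) were allowed to settle for 5 hours, treated with compound dilutions for 48 hours, then lysed with CellTiter-Glo for 15 min at room temperature before luminescence reading.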

[3] = qHTS of pediatric cancer cell lines to identify multiple opportunities for drug repurposing: Primary screen for control Hh wild type fibroblast cells (AID 1347106); further: nearly all actives have a fitted effect of over 55% in size
Method in brief: (§2)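 Cells (500-1,000/well) in growth media were settled 5 h at 37 degrees C, then given compounds for 48 h. Viability was read as CellTiter-Glo luminescence. Primary runs used MIPE at 11 points (0.78 nM-46 µM) and NPC at 8 points (0.59 nM-46 µM); follow-ups used 11 points.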

[4] = qHTS of pediatric cancer cell lines to identify multiple opportunities for drug repurposing: Primary screen for Rh30 cells (AID 1347107); further: nearly all actives have a fitted effect of over 75% in size
Method in brief: as §2

[5] = qHTS of pediatric cancer cell lines to identify multiple opportunities for drug repurposing: Primary screen for Rh41 cells (AID 1347108); further: nearly all actives have a fitted effect of over 70% in size
Method in brief: as §1

[6] = qHTS of pediatric cancer cell lines to identify multiple opportunities for drug repurposing: Confirmatory screen for NB1643 cells (AID 1347109); further: nearly all actives have a fitted effect of over 45% in size
Method in brief: as §2

[7] = qHTS of pediatric cancer cell lines to identify multiple opportunities for drug repurposing: Confirmatory screen for A673 cells (AID 1347110);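 further: cells exposed to compound for 48 h before the viability read; nearly all actives have a fitted effect of over 65% in size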
Method in brief: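 Concentration-response curves came straight from titrations: 11 points (0.78 nM to 46 µM) for MIPE and several concentrations (0.59 nM to 46 µM) for NPC in primary, 11 points in follow-up. Readout: ATP luminescence at 48 h.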

[8] = qHTS of pediatric cancer cell lines to identify multiple opportunities for drug repurposing: Confirmatory screen for SK-N-MC cells (AID 1347111);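 further: cells exposed to compound for 48 h before the readout; nearly all actives have a fitted effect of over 70% in size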
Method in brief: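 Metabolically active cells were quantified by ATP-dependent luminescence (CellTiter-Glo, 15 min at room temperature) following 48 h treatment. Cells had been plated at 500-1,000 per well and settled for 5 h beforehand.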

[9] = qHTS of pediatric cancer cell lines to identify multiple opportunities for drug repurposing: Primary screen for MG 63 (6-TG R) cells (AID 1347105); further: nearly all actives have a fitted effect of over 50% in size
Method in brief: as §1

[10] = qHTS of pediatric cancer cell lines to identify multiple opportunities for drug repurposing: Confirmatory screen for BT-12 cells (AID 1347112); further: nearly all actives have a fitted effect of over 55% in size
Method in brief: as §2
Potency means the concentration at half of the fitted maximal effect.

Row | SMILES | Potency [1] | Potency [2] | Potency [3] | Potency [4] | Potency [5] | Potency [6] | Potency [7] | Potency [8] | Potency [9] | Potency [10]
1 | CN(C)CC(=O)N1CCC(c2ccc(NC(=O)c3ncc(C#N)[nH]3)c(C3=CCCCC3)c2)CC1 | 13.7 µM (active) | 18.7 µM (active) | inactive | – | – | – | – | – | – | –
2 | Cc1cnc(NC(=O)Nc2cc(Br)c(C)cc2OC[C@@H]2CNCCO2)cn1 | 1.37 µM (active) | inactive | – | inactive | inactive | – | – | – | – | –
3 | CCc1cc(C(C)=NOCc2ccc(C3CCCCC3)c(C(F)(F)F)c2)ccc1CN1CC(C(=O)O)C1 | 8.63 µM (active) | 5.9 µM (active) | – | inactive | – | 29.3 µM (active) | 13.1 µM (active) | 8.27 µM (active) | – | –
4 | CC(C)(N)c1ccc(-c2nc3ccccc3nc2-c2ccccc2)cc1 | 7.69 µM (active) | 16.6 µM (active) | – | – | – | 26.1 µM (active) | 2.93 µM (active) | 0.465 µM (active) | 23.5 µM (active) | 0.928 µM (active)
5 | Nc1ncn([C@@H]2O[C@H](CO)[C@@H](O)[C@@H]2O)c(=O)n1 | 15.3 µM (active) | 5.9 µM (active) | – | – | – | 16.5 µM (active) | 5.85 µM (active) | 16.5 µM (active) | inactive | 18.5 µM (active)
6 | CC(=O)O[C@H]1C[C@@H]2CC[C@H]3[C@H]4C[C@H]([N+]5(C)CCCCC5)[C@@H](OC(C)=O)[C@@]4(C)CC[C@@H]3[C@@]2(C)C[C@H]1N1CCCCC1 | inactive | inactive | – | – | – | – | – | 3.29 µM (active) | inactive | 7.37 µM (active)
7 | C[C@]12CC[C@@H]3c4ccc(O)cc4CC[C@H]3[C@H]1CC[C@H]2O | 24.3 µM (active) | 10.5 µM (active) | inactive | – | – | – | – | – | – | –
8 | CN(C)CCN1C(=O)c2cccc3cc(N)cc(c23)C1=O | 24.3 µM (active) | 18.7 µM (active) | – | – | 23.5 µM (active) | – | – | – | – | –
9 | CO[C@@H]1[C@@H](O)[C@H](O)[C@@H](n2c3c(Cl)cccc3c3c4c(c5c6cccc(Cl)c6[nH]c5c32)C(=O)NC4=O)O[C@@H]1CO | 0.306 µM (active) | 2.64 µM (active) | inactive | – | 2.35 µM (active) | 1.85 µM (active) | 0.827 µM (active) | 0.928 µM (active) | – | 4.65 µM (active)
10 | C#Cc1cccc(Nc2ncnc3cc(OCCOC)c(OCCO)cc23)c1 | 3.85 µM (active) | 1.66 µM (active) | – | inactive | 7.43 µM (active) | – | – | – | – | –
11 | CN1CCc2c(c3ccccc3n2Cc2ccc(C(=O)NO)cc2)C1 | 13.7 µM (active) | 16.6 µM (active) | inactive | 20.9 µM (active) | 13.2 µM (active) | – | – | – | – | –
12 | c1cc(N[C@@H]2CCNC2)nc(-c2cnc3ccc(-c4cn[nH]c4)cn23)c1 | 19.3 µM (active) | 16.6 µM (active) | 23.5 µM (active) | – | 16.6 µM (active) | – | – | – | – | –
13 | N#Cc1c(C2CCNCC2)cc(-c2c(O)cccc2OCC2CC2)nc1N | 15.3 µM (active) | 16.6 µM (active) | inactive | – | 14.8 µM (active) | – | – | inactive | – | inactive
14 | Oc1ccc([C@@H]2Oc3ccc(O)cc3[C@@H]3CCC[C@@H]32)cc1 | 24.3 µM (active) | 16.6 µM (active) | – | – | 18.7 µM (active) | – | – | – | – | –
15 | CCS(=O)(=O)Nc1ccc2[nH]c(O)c(C(=Nc3ccc(CN4CCCCC4)cc3)c3ccccc3)c2c1 | 1.53 µM (active) | 0.469 µM (active) | – | – | 0.743 µM (active) | 0.0657 µM (active) | 0.928 µM (active) | 0.0737 µM (active) | 5.9 µM (active) | 18.5 µM (active)
16 | O=C(O)C[C@H](O)C[C@H](O)C=Cc1c(C2CC2)nc2ccccc2c1-c1ccc(F)cc1 | 3.06 µM (active) | 18.7 µM (active) | – | – | 4.69 µM (active) | – | 2.33 µM (active) | 4.65 µM (active) | 1.48 µM (active) | –
17 | Cc1[nH]c(C=C2C(=O)Nc3ccccc32)c(C)c1CCC(=O)O | 1.22 µM (active) | 18.7 µM (active) | inactive | – | – | inactive | inactive | inactive | – | inactive
18 | Cc1coc2c1C(=O)C(=O)c1c-2ccc2c(C)cccc12 | inactive | – | inactive | – | inactive | – | – | – | inactive | –
19 | CC(C)C[C@@H](C=O)NC(=O)[C@H](CC(C)C)NC(=O)[C@H](CC(C)C)NC(=O)OCc1ccccc1 (Cbz-Leu-Leu-Leu-aldehyde) | 0.685 µM (active) | – | 2.96 µM (active) | 3.72 µM (active) | 1.48 µM (active) | 1.17 µM (active) | 1.17 µM (active) | 0.369 µM (active) | 0.372 µM (active) | 1.17 µM (active)
20 | COc1cc2c(cc1OC)[C@@H]1C(=O)c3ccc4c(c3O[C@@H]1CO2)C=CC(C)(C)O4 | 0.172 µM (active) | 0.264 µM (active) | – | – | – | – | 16.5 µM (active) | 2.33 µM (active) | – | 1.31 µM (active)
